What all share (set-up): scale not given: direction of the effect not stated beside the values
The target in test [1] is Protein translocase subunit SecA (Escherichia coli (strain K12)) (UniProt P10408). Put plainly: Assay to Identify E. coli SecA ATPase Inhibitors. The test is classed as functional. The settings on record: 30 µM.
The target in test [2] is T1, Ubiquitin-activating enzyme e1, putative (Leishmania donovani (strain BPK282A1)) (UniProt E9BSI1).
T1 sequence (whole entry): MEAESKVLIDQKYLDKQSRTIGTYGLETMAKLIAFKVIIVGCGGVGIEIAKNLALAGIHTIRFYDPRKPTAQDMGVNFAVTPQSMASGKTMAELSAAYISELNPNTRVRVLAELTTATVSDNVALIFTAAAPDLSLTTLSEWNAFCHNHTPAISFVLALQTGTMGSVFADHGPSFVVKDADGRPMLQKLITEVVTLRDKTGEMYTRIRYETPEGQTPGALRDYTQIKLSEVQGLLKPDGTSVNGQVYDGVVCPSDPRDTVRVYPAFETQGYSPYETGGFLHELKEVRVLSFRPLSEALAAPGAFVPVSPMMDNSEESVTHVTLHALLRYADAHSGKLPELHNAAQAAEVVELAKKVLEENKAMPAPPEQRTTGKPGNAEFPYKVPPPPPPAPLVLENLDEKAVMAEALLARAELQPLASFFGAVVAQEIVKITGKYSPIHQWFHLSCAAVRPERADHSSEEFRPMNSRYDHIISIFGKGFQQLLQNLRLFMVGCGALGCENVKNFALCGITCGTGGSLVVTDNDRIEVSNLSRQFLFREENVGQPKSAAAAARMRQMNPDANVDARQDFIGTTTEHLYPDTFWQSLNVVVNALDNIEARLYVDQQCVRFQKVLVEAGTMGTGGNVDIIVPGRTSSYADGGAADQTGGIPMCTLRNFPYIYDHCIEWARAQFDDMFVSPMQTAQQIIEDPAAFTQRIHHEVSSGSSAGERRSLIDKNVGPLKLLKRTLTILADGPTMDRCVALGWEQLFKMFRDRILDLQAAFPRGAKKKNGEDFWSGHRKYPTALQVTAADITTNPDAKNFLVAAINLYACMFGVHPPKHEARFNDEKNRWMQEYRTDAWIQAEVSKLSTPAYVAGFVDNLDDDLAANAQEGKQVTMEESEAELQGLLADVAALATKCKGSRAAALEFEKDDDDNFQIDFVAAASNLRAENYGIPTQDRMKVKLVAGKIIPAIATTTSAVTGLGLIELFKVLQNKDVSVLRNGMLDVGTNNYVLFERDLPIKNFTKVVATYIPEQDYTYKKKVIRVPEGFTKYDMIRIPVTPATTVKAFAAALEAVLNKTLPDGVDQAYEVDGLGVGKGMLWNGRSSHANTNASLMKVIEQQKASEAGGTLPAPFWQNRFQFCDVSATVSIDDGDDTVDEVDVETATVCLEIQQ
Kind of test: Leishmania donovani Ubiquitin Activating Enzyme (LdE1). The test is classed as functional. The settings on record: 30 µM.

For test [3], the target named is AMP-activated protein kinase, AMPK (Homo sapiens) (UniProt P54646+O43741+P54619+Q9UGJ0+Q9Y478+Q13131+Q9UGI9). Put plainly: AMP-dependent Kinase enzyme assay. An in vitro enzyme assay that detects ADP turnover that is directly proportional to AMPK activity. This uses naive AMPK that is activated during the assay with MK-8722. The settings on record: 30 µM. The test is classed as functional.

Test [4] deals with Sialic acid-binding Ig-like lectin 9 (Homo sapiens) (UniProt Q9Y336). Put plainly: Hs-Siglec9 ALPHAscreen SOP 20170721. The conditions noted are these: 10 µM. In general terms: Bead proximity is the source of the signal in Alpha formats.
Sequence of Sialic acid-binding Ig-like lectin 9 (Homo sapiens) (Q9Y336 whole entry): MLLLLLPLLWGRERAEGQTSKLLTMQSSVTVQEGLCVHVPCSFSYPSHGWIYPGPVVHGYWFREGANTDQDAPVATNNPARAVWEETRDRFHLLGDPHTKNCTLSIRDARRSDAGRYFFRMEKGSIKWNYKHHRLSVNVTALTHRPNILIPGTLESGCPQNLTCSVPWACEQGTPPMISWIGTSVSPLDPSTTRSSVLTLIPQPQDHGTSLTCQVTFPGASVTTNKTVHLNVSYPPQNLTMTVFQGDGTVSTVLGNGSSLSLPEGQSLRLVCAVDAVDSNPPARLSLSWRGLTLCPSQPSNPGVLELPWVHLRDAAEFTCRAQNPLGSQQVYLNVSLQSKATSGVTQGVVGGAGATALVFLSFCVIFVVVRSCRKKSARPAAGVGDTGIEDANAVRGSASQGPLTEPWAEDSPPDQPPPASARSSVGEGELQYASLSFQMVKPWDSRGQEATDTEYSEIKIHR
The next test concerns Trypanosoma cruzi. Put plainly: Trypanosoma cruzi phosphomannomutase and mannose-1-phosphate guanylyltransferase assay. Type of test: functional. The settings on record: 10 µM.
In test [5] the target is T2, Arginase-2, mitochondrial (Homo sapiens) (UniProt P78540).
T2 sequence (whole entry): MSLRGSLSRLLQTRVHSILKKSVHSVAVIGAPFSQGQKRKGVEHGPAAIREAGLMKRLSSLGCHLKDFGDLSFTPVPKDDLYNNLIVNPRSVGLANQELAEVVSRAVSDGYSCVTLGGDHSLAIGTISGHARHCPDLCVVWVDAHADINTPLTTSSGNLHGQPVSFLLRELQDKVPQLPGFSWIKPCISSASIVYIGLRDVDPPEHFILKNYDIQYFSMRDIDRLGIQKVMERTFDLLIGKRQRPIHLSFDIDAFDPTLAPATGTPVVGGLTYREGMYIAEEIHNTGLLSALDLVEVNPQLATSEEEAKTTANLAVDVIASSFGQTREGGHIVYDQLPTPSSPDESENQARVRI
Kind of test: in vitro enzyme assay to detect the production of urea directly proportional to the activity of Arginase II. Further: in the data most compounds retested in dose-response had high values. Type of test: functional. The conditions noted are these: 33.3 µM.

For test [6], the target named is T3, Proteasome subunit beta (Trypanosoma cruzi) (UniProt O96673).
T3 sequence (whole entry): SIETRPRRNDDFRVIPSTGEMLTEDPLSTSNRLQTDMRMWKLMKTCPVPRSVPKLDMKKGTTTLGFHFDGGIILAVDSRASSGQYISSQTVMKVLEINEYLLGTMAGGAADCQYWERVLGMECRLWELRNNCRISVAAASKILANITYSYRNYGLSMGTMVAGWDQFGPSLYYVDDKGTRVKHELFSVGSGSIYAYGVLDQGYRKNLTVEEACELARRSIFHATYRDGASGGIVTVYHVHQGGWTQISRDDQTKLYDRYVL
Kind of test: Trypanosoma cruzi proteasome chymotrypsin-like activity (TcProtChymo) assay. Further: in the data most compounds retested in dose-response had high values. The settings on record: 9.37 µM. The test is classed as functional.

The species entered for the next test is Homo sapiens. Put plainly: To identify inhibition of the IFN signalling (Jak-Stat) pathway via expression of an eGFP reporter gene under the control of an IFN-stimulated response element (ISRE) containing MxA promoter. Type of test: functional. The conditions noted are these: 30 µM.
Test [7] deals with T4, Tyrosyl-tRNA synthetase, putative (Trypanosoma cruzi (strain CL Brener)) (UniProt Q4DSP6).
T4 sequence (whole entry): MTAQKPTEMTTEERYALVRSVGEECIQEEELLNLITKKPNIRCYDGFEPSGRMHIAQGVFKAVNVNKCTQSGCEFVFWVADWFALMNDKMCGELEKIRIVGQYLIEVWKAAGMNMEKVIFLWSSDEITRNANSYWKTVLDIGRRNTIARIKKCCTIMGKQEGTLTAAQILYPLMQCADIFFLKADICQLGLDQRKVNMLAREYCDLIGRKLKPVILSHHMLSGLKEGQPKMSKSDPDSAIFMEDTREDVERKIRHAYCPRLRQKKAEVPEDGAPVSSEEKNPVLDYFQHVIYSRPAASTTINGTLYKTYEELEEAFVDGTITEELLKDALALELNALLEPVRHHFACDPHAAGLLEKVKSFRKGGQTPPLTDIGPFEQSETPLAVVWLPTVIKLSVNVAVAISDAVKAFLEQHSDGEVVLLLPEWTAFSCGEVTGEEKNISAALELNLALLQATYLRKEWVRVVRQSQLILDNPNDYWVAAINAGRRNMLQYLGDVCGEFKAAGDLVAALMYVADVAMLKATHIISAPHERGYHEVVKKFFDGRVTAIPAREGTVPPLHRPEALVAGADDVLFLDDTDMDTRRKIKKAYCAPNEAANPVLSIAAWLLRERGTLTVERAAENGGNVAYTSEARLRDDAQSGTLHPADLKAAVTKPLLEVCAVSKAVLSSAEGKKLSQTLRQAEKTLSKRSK
Kind of test: Trypanosoma cruzi tyrosyl tRNA synthetase (TcYRS) _High Tyrosine SOP. Further: in the data most compounds retested in dose-response had high values. Type of test: functional. The settings on record: 30 µM.

The target in test [8] is T4, Tyrosyl-tRNA synthetase, putative (Trypanosoma cruzi (strain CL Brener)). Put plainly: Trypanosoma cruzi tyrosyl tRNA synthetase (TcYRS) SOP. The conditions noted are these: 30 µM. Type of test: functional.
For test [9], the target named is Chromo domain-containing protein 1 (Saccharomyces cerevisiae (strain ATCC 204508 / S288c) (Baker's yeast)) (UniProt P32657). Put plainly: ScCHD-1 Enzyme Inhibition Assay. Further: in the data most compounds retested in dose-response had high values. The test is classed as functional. The settings on record: 30 µM.
Sequence of Chromo domain-containing protein 1 (Saccharomyces cerevisiae (strain ATCC 204508 / S288c) (Baker's yeast)) (P32657 whole entry, the tested form may be a part): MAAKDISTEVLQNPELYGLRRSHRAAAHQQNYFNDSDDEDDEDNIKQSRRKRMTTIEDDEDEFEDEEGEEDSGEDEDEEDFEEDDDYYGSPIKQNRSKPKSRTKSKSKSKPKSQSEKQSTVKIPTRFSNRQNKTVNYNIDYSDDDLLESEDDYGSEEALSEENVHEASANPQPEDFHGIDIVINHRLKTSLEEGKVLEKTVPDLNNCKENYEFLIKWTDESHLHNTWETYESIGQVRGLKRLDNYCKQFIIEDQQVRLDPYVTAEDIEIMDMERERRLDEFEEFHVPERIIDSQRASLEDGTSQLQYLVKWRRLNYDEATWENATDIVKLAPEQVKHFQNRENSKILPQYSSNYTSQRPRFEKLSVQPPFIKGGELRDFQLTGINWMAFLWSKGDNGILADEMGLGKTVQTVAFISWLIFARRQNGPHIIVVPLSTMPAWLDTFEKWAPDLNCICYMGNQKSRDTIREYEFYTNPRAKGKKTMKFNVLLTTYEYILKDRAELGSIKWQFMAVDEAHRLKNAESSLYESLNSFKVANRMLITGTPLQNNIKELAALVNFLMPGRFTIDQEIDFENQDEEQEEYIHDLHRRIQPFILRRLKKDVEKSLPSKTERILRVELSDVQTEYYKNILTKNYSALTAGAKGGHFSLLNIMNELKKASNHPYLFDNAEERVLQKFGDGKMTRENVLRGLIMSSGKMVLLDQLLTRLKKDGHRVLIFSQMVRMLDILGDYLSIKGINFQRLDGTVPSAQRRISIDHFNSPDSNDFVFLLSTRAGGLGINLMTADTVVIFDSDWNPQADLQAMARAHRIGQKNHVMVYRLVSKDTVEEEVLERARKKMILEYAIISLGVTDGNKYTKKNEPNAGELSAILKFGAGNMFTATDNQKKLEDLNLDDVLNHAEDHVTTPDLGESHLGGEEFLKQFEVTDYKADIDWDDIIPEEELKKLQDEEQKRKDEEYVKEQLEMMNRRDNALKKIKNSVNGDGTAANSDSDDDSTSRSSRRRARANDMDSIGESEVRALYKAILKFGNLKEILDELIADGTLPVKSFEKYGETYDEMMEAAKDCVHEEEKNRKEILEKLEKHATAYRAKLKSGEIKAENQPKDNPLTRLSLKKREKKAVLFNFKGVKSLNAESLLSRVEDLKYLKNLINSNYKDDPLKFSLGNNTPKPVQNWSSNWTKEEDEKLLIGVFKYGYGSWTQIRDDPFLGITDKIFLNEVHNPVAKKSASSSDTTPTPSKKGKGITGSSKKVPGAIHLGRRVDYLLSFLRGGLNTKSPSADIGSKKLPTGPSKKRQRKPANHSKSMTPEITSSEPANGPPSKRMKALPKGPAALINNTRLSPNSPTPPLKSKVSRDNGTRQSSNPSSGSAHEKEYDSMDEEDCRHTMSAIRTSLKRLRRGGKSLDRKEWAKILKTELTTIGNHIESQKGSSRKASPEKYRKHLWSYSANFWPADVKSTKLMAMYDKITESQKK

For some assays here: Entries with a potency or affinity are not part of this list.

Sequence of Protein translocase subunit SecA (Escherichia coli (strain K12)) (P10408 whole entry): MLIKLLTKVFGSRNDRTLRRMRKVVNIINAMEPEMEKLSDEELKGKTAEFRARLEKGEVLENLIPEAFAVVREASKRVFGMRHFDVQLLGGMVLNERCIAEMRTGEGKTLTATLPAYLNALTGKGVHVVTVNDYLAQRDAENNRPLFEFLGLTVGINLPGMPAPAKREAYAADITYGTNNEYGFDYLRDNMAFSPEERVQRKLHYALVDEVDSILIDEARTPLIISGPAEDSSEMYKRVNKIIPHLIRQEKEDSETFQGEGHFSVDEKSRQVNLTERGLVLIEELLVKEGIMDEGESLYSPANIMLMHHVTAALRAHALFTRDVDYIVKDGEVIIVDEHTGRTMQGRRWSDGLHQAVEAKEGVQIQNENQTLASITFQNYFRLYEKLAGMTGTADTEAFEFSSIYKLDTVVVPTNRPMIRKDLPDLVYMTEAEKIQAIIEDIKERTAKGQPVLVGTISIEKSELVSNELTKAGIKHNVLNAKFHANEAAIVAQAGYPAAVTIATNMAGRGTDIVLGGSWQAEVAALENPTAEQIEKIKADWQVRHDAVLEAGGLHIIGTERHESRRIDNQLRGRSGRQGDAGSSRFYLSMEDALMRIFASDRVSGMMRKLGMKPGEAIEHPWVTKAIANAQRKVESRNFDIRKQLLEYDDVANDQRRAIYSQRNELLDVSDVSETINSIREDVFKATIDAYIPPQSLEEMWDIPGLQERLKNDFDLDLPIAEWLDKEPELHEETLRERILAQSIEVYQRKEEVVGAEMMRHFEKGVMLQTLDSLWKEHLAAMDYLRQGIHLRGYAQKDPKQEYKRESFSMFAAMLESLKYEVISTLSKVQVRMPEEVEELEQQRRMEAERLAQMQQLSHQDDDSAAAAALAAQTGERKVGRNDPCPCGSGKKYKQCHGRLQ

On to `COCCNC(=O)[C@H]1CN(Cc2scnc2C)C[C@H]2OCC[C@@H]12`, for which the Percent Effect in test [1] was -3.71%; in test [2] it was 5.48%; in test [3] it was 0.0499%; in test [4], 5.36%; in the test on Trypanosoma cruzi, 3.77%; in [5], 1.2%. The Percent Effect came to 1.11% in test [6]; 4.51% in the test filed under Homo sapiens; 5.21% in [7]; 16.1% in test [8]; 1.51% in test [9].

Regarding `Cc1cccc(CN2C(=O)CC[C@@H]3[C@H]2CCN3Cc2ccc(C)s2)n1`, the Percent Effect was -2.54% in [1]; 2.67% in test [2]; 9.98% in [3]; 2.33% in test [4]; -1.57% with Trypanosoma cruzi; 0.233% in test [5]. Also, the Percent Effect was 9.43% in test [6]; 6.8% in the test filed under Homo sapiens; -1.06% in test [7]; -3.85% in [8]; 2.14% in test [9].

For `Cc1ccc(NC(=O)N2CCN(Cc3noc(C4CC4)n3)CC2)cc1`, the Percent Effect in test [1] was -10.7%; in test [2], -1.27%; in test [3], 5.38%; in test [4], -5.9%; in the test with Trypanosoma cruzi, -3.38%; in test [5], -4.09%. Moreover, the Percent Effect in test [6] was 10.1%; in the test filed under Homo sapiens it was 10.8%; in [7], -1.04%; in [8] it was -5.06%; in [9] it was -24.6%.

As for `COc1ccc(C2(CNC(C)c3nnc(C)o3)CCCCC2)cc1` (stereo not given), the Percent Effect is -1.33% in test [1]; -8.11% in [2]; -8.86% in test [3]; 6.11% in test [4]; 8.69% with Trypanosoma cruzi; -4.76% in [5]. The Percent Effect was 6.03% in [6]; 5.78% in the test listed under Homo sapiens; 0.529% in test [7]; 0% in test [8]; 0.233% in [9].

On to `COc1ccc(Br)c(C(=O)NCCNc2ccc(C(F)(F)F)cn2)c1`, for which the Percent Effect in [1] was 0.559%; in test [2] it was 18.2%; in [3], 8.45%; in [4], -0.542%; with Trypanosoma cruzi, -1.08%; in test [5], 0.21%. For the same compound, the Percent Effect in [6] is 10.9%; in the test filed under Homo sapiens, -7.76%; in test [7] it was 11.4%; in test [8], 25.9%; in test [9], -25.7%.

As to `Cc1noc(C)c1-c1cccc(CC2CCN(C(=O)CCC(=O)O)C2)n1` (stereo not given), the Percent Effect was -2.58% in [1]; 6.76% in [2]; 5.24% in test [3]; 4.95% in [4]; 3.16% in the test on Trypanosoma cruzi; 0.696% in test [5]. Also, the Percent Effect in test [6] was 3.28%; in the test filed under Homo sapiens, -7.92%; in test [7] it was 1.07%; in test [8], 3.9%; in [9], -9.71%.

In the case of `c1ccc(N2CCCC3(COCCN(c4nccs4)C3)C2)nc1` (stereo not given), the Percent Effect in [1] is 0.192%; in test [2] it was 0%; in test [3] it was -5.45%; in [4], 16.4%; with Trypanosoma cruzi, 11.7%; in test [5] it was 0.399%. Also, the Percent Effect in test [6] amounted to 16%; in the test filed under Homo sapiens, 31.6%; in [7] it was 16.7%; in test [8], 23.5%; in test [9], 10.7%.

On to `COc1cc(C(=O)NS(=O)(=O)c2cccc(C#N)c2)ccc1C`, for which the Percent Effect in test [1] was -1.35%; in [2] it was -10.8%; in test [3], -1.79%; in test [4], 1.78%; with Trypanosoma cruzi, 7.15%; in test [5] it was -0.554%. Further, the Percent Effect in test [6] is 2.33%; in the test filed under Homo sapiens, 10.3%; in test [7], -5.94%; in test [8], -1.22%; in test [9] it was -2.42%.

With `Cc1ccc(CN2CC[C@H]3[C@@H]2CCC(=O)N3CCN2CCCC2)s1`, the Percent Effect in test [1] was -1.28%; in test [2] it was 10.7%; in test [3], 8.56%; in test [4] it was -12.2%; in the test with Trypanosoma cruzi it was -8.27%; in test [5] it was -3.03%. The Percent Effect is 10.5% in test [6]; 7.46% in the test filed under Homo sapiens; -3.19% in test [7]; 1.28% in test [8]; -2.35% in test [9].

With `O=C(CCn1ccc2cc(Br)ccc21)NCc1ccc(C(=O)O)cc1`, the Percent Effect in test [1] is -5.12%; in [2], 2.63%; in [3], 11.6%; in test [4] it was 0.438%; in the test on Trypanosoma cruzi, -3.02%; in test [5], -3.55%. For the same compound, the Percent Effect is 16.2% in test [6]; 10.9% in the test listed under Homo sapiens; -6.38% in test [7]; -10.4% in test [8]; -1.59% in [9].
